Screening results (PubChem BioAssay)
This is a sample that favours compounds with a hit; in the whole collection about 0.81% have one here.
RTF Ca sens act – increases calcium sensitivity of human cardiac regulated thin filaments; 0.24% of 340,000 active; AID 493008; activation, % at 7.2 µM; IANBD-labeled TnC RTF fluorescence at EC20 calcium; 0% EC20 calcium, 100% full calcium; P19429+P45379;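 active = activation above the mean over all tested compounds plus 3 SD, cut at about 30% in these data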;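 note: rise in fluorescence read as greater calcium sensitivity of cardiac thin filaments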
IDE inh – inhibits human insulin-degrading enzyme in HEK cells; inhibition, % at 5.59 µM; 0.41% of 320,000 active; FAbetaB cleavage, fluorescence polarization;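 active = percent inhibition above the average of all tested compounds plus 3 SD, set per screening campaign, cut at about 16% in these data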;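 note: IDE supplied by intact live HEK cells; FP after avidin binding of uncleaved biotin substrate so inhibition keeps polarization high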
LANA DNA inh – blocks KSHV LANA C-terminal domain binding to DNA | MBP-C-LANA/FAM-LBS DNA binding, fluorescence polarization | inhibition, % at 9 µM | 0.078% of 340,000 active | AID 504423;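 active = highest replicate inhibition at or above 60% at 9 µM, even if other replicates fall short; inactive = all replicates below 60% inhibition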
Keap1-Nrf2 PPI – Keap1-Nrf2 (human) interaction inhibition | Keap1 Kelch-Nrf2 peptide fluorescence polarization, 1536-well | inhibition, % at 9.4 µM | 0.15% of 340,000 active; in the data active = inhibition above about 12%;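 note: human Keap1 Kelch domain with fluorescein labeled Nrf2 9mer peptide probe; higher means more block of Keap1 binding to Nrf2 peptide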
Target sequence (Q14145 whole entry, looked up, the tested form may be a part): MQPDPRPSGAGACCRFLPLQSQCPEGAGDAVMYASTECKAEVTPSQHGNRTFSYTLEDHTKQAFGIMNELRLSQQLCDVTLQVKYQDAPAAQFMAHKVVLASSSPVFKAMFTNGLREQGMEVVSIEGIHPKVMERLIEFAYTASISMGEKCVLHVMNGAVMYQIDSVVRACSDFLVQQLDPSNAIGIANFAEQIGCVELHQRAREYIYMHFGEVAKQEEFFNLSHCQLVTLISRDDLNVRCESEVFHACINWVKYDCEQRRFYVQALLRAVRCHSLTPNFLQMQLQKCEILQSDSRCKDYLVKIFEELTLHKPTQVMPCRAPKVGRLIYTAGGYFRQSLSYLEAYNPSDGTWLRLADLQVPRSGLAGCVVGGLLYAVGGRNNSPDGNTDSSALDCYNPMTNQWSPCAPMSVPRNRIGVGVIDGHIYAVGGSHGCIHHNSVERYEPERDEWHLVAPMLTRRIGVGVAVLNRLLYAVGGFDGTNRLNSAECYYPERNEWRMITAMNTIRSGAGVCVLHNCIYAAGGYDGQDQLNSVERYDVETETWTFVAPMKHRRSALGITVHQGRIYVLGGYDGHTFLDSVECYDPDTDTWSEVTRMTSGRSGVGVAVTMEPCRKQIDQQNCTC
IDE act – IDE (human) activation, cell-based; activation, % at 5.96 µM; 0.073% of 340,000 active; AID 493087; HEK cells, FAbeta-B cleavage, fluorescence polarization; 0% vehicle, 100% cell-free pure enzyme wells; P14735;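 active = activation above the mean of all tested compounds plus 3 SD, set per screening campaign, cut at about 17% in these data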
RTF Ca sens inh – cardiac RTF calcium desensitization. P19429+P45379. IANBD-labeled cardiac RTF, Ca2+ fluorescence. inhibition, % at 7.15 µM. 0.12% of 340,000 active. AID 493244;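 active = inhibition above the mean inhibition of all tested compounds plus 3 SD, cut at about 17% in these data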;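 note: assay run at fixed EC70 calcium of 1.6 mM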
IDE cell inh cf – confirmation of human insulin-degrading enzyme inhibitors in cells | shares compounds with IDE inh | HEK cells, FAbetaB cleavage, fluorescence polarization | inhibition, % at 5.59 µM | 51% of 1,200 active | AID 435028;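 active = mean inhibition across triplicate wells above the cutoff set by the earlier primary insulin-degrading enzyme screen, cut at about 16% in these data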
HEK cytotox – kills HEK cells in IDE inhibitor counter-screen. 28% of 1,200 active. HEK293 cytotoxicity, ATP luminescence. shares compounds with IDE inh. inhibition, % at 5.59 µM; in the data active = inhibition above about 22%
FP fluor counter – fluorescence interference counter-screen for IDE inhibitors | shares compounds with IDE inh | FP counterscreen for fluorescent artifacts, IDE probe project | IC50, µM | 30 tested, under 10 active; call rule not given here
Each line names hits and unclear results; the compound was inactive in the other large screens (follow-up assays come after a bar, where shown).

C=CCN(C(=O)CSc1nc2[nH]ncc2c(=O)n1-c1ccccc1OC)c1ccccc1	IDE inh 18 | IDE cell inh cf inactive | HEK cytotox inactive
Cc1cccc(C(=O)NC(=S)Nc2cccc3nc(C)ccc23)c1	none
O=c1oc2c3c4c(cc2c(C(F)(F)F)c1CCN1CCOCC1)CCCN4CCC3	RTF Ca sens act 70, IDE inh 37 | IDE cell inh cf 68 | HEK cytotox inactive
O=C(Cc1ccc(-c2ccccc2)cc1)NCCN1CCOCC1	none
CCN1C(=S)SC(=O)C1=C1C=C(C)OC(C)=C1	none
COc1ccc(OC)c(/C=C2\Oc3cc(OCC(=O)N4CCC(C(=O)O)CC4)ccc3C2=O)c1	IDE inh 22 | IDE cell inh cf 65 | HEK cytotox inactive
CN1CCN(c2ncnc3c2[nH]c2ccc(F)cc23)CC1	IDE inh 23 | IDE cell inh cf inactive | HEK cytotox inactive
COc1ccc2c(c1)c(/C=C/c1cc[n+](C)cc1)cn2C	RTF Ca sens act 75, IDE inh 27 | IDE cell inh cf 47 | HEK cytotox 44
Cc1ccc(NS(=O)(=O)c2ccc(-c3csc(C)n3)s2)c(C)c1	none
CC(C)c1ccc(NC(=O)CSc2nnc(CN3CCOCC3)n2C)cc1	IDE inh 17 | IDE cell inh cf inactive | HEK cytotox inactive
S=C(NCc1ccco1)N1CCN(c2nc(-c3ccccc3)cs2)CC1	IDE inh 18 | IDE cell inh cf inactive | HEK cytotox inactive
O=C(NCC(c1ccco1)N1CCCCC1)c1ccc(COc2ccc(Cl)cc2)cc1 (stereo not drawn)	none (no result: IDE inh)
C#CCN1C(=O)S/C(=C/C=C/c2ccc(N(C)C)cc2)C1=O	IDE inh 41 | IDE cell inh cf 57 | HEK cytotox 27
Cn1cccc1-c1nc2ccc(NC(=O)c3ccco3)cc2[nH]1	none
O=c1c(Cl)c(NCc2ccccc2Cl)cnn1C12CC3CC(CC(C3)C1)C2	IDE inh 34 | IDE cell inh cf 19 | HEK cytotox 40
CCCCC1CCC(C(=O)N(CCOC)c2c(N)n(CC(C)C)c(=O)[nH]c2=O)CC1 (stereo not drawn)	none
CCCOC(=O)c1ccc(Oc2coc3c(CN(CC)CC)c(O)ccc3c2=O)cc1	IDE inh 20 | IDE cell inh cf inactive | HEK cytotox inactive
Cc1cc(C)c2c(=O)n(CC(=O)Nc3cccc(F)c3)sc2n1	IDE inh 21 | IDE cell inh cf inactive | HEK cytotox 113
O=C(NCCN1CCOCC1)c1ccc(-c2ccccc2)cc1	IDE inh 19 | IDE cell inh cf inactive | HEK cytotox inactive
CCOc1ccccc1NC(=O)c1cc(C(=O)c2cc(Br)ccc2O)coc1=N	none
Cc1ccc(CNC(=O)COC(=O)CCOc2ccc(C)cc2)cc1	none
COc1ccc(/C=C/C(=O)C2C(=O)C=C(C)OC2=O)cc1O (stereo not drawn)	IDE inh 28 | IDE cell inh cf inactive | HEK cytotox inactive
COC(=O)c1cc(Sc2cccc(Cl)c2Cl)ccn1	IDE inh 19 | IDE cell inh cf inactive | HEK cytotox inactive
CCOc1ccc(NC(=O)Cn2sc3nc(C)cc(C)c3c2=O)cc1	IDE inh 40 | IDE cell inh cf inactive | HEK cytotox 79
Cc1ccc(C2C(C#N)=C(N)Oc3cc(N)ccc32)cc1 (stereo not drawn)	none
N#C/C(=C(/O)CO/N=C/c1ccccc1Cl)c1nc2ccccc2[nH]1	none
CCOc1ccc(/C=C/C(=O)c2c(O)c3ccccc3oc2=O)cc1	none
Cc1cccc(NC(=O)/C(=C\c2ccc([N+](=O)[O-])o2)NC(=O)c2ccc(Cl)cc2)c1	IDE inh 17 | IDE cell inh cf inactive | HEK cytotox inactive
Cc1ccc(S(=O)(=O)n2c(=O)oc3ccccc32)cc1	none
Cn1cc(-c2ccccc2C(N)=O)c(=O)c2cc(Cl)ccc21	none
CC(=O)NC(c1cccs1)c1cc([N+](=O)[O-])c2cccnc2c1O (stereo not drawn)	IDE inh 27 | IDE cell inh cf inactive | HEK cytotox 27
CCN(CC)c1ccc(/C=C2/C(=O)c3ccc(C(=O)O)cc3C2=O)cc1	RTF Ca sens act 78, IDE inh 138 | IDE cell inh cf 26 | HEK cytotox inactive
COc1ccc(C(=O)c2sc3nc(-c4ccccc4)ccc3c2N)cc1	IDE inh 21 | IDE cell inh cf 19 | HEK cytotox inactive
O=C1c2ccccc2C(=O)C1(O)O	none (no result: RTF Ca sens act, LANA DNA inh, Keap1-Nrf2 PPI, IDE act, RTF Ca sens inh)
CC(=O)Cc1cc(O)c2ccccc2c1OC(=O)c1ccccc1	IDE inh 43 | IDE cell inh cf 37 | HEK cytotox inactive
CC[n+]1ccccc1/C=C/c1ccc(N(C)C)cc1	none (no result: IDE inh)
Cc1ccc2nc(-c3ccc(NC(=O)c4ccco4)cc3)[nH]c2c1	IDE inh 17 | IDE cell inh cf inactive | HEK cytotox inactive
O=C(CN1CCN(c2nc(-c3ccc(Cl)cc3)cs2)CC1)NCc1ccco1	none
CCSC1=NSC2=NC(=O)/C(=C\c3coc4ccccc4c3=O)C(=N)N12	RTF Ca sens act 555, IDE inh 55 | IDE cell inh cf 51 | HEK cytotox inactive
CC(=O)NC(c1cccs1)c1cc(Cl)c2ccccc2c1O (stereo not drawn)	IDE inh 19 | IDE cell inh cf inactive | HEK cytotox inactive
CC[n+]1c(C)sc2sc3ccccc3c21	none (no result: RTF Ca sens act, LANA DNA inh, Keap1-Nrf2 PPI, IDE act, RTF Ca sens inh)
CCc1cc(C(=O)NNC(=S)NC(C)c2ccccc2)cs1 (stereo not drawn)	IDE inh 19 | IDE cell inh cf inactive | HEK cytotox inactive
Cc1cccc(N2CCN(C(=O)Cn3sc4nc(C)cc(C)c4c3=O)CC2C)c1 (stereo not drawn)	IDE inh 41 | IDE cell inh cf inactive | HEK cytotox 76
COc1ccc(Cl)cc1NC(=O)CSc1nnc(CN2CCOCC2)n1-c1ccc(Cl)cc1	IDE inh 18 | IDE cell inh cf inactive | HEK cytotox inactive
C[C@H](NC(=O)CCCOc1ccc(Cl)cc1Cl)c1nnc2ccccn12	none
COc1ccc(/C=C/C(=O)NC(=S)Nc2ccc(S(=O)(=O)Nc3cc(C)on3)cc2)cc1	IDE inh 16 | IDE cell inh cf inactive | HEK cytotox inactive
COc1ccc(/C=C/C(=O)NC(=S)Nc2ccc(S(=O)(=O)Nc3ccc(OC)nn3)cc2)cc1	none
O=C(O)Cc1sc(NC2CCCCC2)nc1-c1ccc(Cl)cc1	IDE inh 20 | IDE cell inh cf inactive | HEK cytotox inactive
CCN1C(=S)SC(=O)C1=C1C=C(C)N(Cc2ccco2)C(C)=C1	IDE inh 33 | IDE cell inh cf 42 | HEK cytotox inactive
CCCCCn1nc(C(=O)N2CCc3ccccc32)c2ccccc2c1=O	none
